Laboratory results published in the supplement of paper PMC10849652.
Of roughly 7,900 targets only a part is listed; those with a hit were picked by preference. About 0.6% of all pairs of compound and target were hits.

Experiments:
Assay in all cases: log2 fold change, soluble protein after heating vs DMSO (PISA); higher = thermal stabilisation; K562 cells, 10 uM, 30 min; active = over 0.2 and 3.5 SD of the protein, either way, in both replicates (recomputed)
erlotinib = compound: C#Cc1cccc(Nc2ncnc3cc(OCCOC)c(OCCOC)cc23)c1 [erlotinib]
Method in brief: (§1)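 K562 cells at 2×10^6 cells/mL were given 10 μM compound for 30 min. Aliquots then went through 3 min of heating across 48°C-58°C, were pooled, and were extracted in PBS with 0.5% NP-40 at 4°C, and the supernatant after 21,000xg for 90 min was quantified by TMTpro 16plex LC-MS/MS with channel sums equalised. Thermal stability relative to control samples, from duplicates, is given as log2 fold change.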

[1] = compound: C/C(=N\NC(=O)C1=CC(=CC=C1)S(=O)(=O)N2CCOCC2)/C3=C(C=CC(=C3)Cl)O
Method in brief: as §1

[2] = compound: C1=CC(=C(C=C1Cl)C2=NC3=NC=CN=C3C(=N2)NC4=CC=NC=C4)F
Method in brief: as §1

[3] = compound: C1=CC(=CC=C1C2=NC3=C(N2)C=C(C=C3)C(=O)N)OC4=CC=C(C=C4)Cl
Method in brief: as §1

[4] = compound: C1=CC2=C(C=CC(=C2)/C=C\3/C(=O)NC(=NCC4=CC=CS4)S3)N=C1
Method in brief: as §1

[5] = compound: C1=CC2=NC=CN=C2C=C1/C=C/3\C(=O)NC(=O)S3
Method in brief: as §1

[6] = compound: C1=CC=C(C=C1)C2=NC(=C(N2)C3=CC=NC=C3)C4=CC(=C(C=C4)Cl)O
Method in brief: as §1

[7] = compound: C1=CC=C2C(=C1)C3=NNC4=CC=CC(=C43)C2=O
Method in brief: as §1

[8] = compound: C1CCN(C1)C(=O)NC2=CC=CC(=C2)NC3=NC=C(C(=N3)NCCC4=CN=CN4)Br
Method in brief: as §1

[9] = compound: C1CN(CCC1(CC2=CC=C(C=C2)Cl)N)C3=NC=NC4=C3C=CN4
Method in brief: as §1

Measured: log2 fold change

GSR (UniProt P00390)
UniProt P00390, sequence (P00390 whole entry, looked up): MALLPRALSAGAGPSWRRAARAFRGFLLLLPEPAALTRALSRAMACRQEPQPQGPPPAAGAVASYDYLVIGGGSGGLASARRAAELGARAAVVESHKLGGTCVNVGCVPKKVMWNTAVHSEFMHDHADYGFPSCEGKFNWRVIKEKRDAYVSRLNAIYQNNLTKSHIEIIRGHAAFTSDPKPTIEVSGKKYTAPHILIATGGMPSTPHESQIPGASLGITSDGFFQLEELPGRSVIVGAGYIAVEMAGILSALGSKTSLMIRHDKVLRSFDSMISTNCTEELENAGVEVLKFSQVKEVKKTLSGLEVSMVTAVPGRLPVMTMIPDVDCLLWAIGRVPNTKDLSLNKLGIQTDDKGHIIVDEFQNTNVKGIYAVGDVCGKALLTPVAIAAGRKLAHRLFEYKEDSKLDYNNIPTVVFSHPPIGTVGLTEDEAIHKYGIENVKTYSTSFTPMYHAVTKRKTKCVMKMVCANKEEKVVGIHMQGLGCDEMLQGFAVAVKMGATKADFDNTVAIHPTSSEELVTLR
inactive: erlotinib -0.099 | [1] 0.021 | [2] 0.071 | [3] 0.067 | [4] 0.023 | [5] 0.007 | [6] -0.026 | [7] -0.017 | [8] 0.011 | [9] 0.054

HIKESHI (UniProt Q53FT3)
inactive: erlotinib 0.004 | [1] 0.1 | [2] 0.017 | [3] 0.003 | [4] 0.073 | [5] 0.02 | [6] -0.002 | [7] -0.03 | [8] -0.056 | [9] 0.009

HOMER1 (UniProt Q86YM7)
UniProt Q86YM7, sequence (Q86YM7 whole entry, looked up): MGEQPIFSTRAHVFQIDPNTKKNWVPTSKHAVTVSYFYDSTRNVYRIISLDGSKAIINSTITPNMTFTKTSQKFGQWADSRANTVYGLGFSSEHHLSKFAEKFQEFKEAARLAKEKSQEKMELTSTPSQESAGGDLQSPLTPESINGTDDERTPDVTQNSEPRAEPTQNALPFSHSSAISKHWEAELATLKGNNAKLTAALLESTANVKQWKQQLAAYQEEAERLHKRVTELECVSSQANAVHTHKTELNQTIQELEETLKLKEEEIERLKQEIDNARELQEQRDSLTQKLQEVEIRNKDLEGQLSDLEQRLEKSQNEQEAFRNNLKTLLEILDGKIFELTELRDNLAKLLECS
inactive: erlotinib -0.103 | [1] -0.015 | [2] -0.05 | [3] 0.016 | [4] 0.021 | [5] 0.074 | [6] -0.057 | [7] -0.015 | [8] 0.062 | [9] -0.011

FDXR isoform 7 (UniProt P22570)
UniProt P22570, sequence (P22570 whole entry, looked up): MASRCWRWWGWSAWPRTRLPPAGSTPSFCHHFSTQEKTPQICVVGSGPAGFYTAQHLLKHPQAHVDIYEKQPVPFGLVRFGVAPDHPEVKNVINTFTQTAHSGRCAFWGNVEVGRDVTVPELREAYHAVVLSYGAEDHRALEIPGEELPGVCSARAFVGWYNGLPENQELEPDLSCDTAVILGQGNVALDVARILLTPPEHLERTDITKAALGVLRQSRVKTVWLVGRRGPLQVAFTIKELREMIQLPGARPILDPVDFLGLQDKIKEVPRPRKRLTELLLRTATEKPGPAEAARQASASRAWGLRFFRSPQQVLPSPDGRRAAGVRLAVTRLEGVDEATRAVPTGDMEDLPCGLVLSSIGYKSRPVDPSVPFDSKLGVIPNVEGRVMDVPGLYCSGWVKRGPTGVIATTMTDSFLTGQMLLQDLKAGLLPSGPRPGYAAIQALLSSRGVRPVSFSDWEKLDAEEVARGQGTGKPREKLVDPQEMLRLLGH
inactive: erlotinib 0.092 | [1] 0.033 | [2] 0.109 | [3] -0.126 | [4] 0.076 | [5] -0.13 | [6] 0.064 | [7] 0 | [8] 0.025 | [9] 0.019

HIST2H3A (UniProt Q71DI3)
inactive: erlotinib 0.113 | [1] -0.114 | [2] -0.305 | [3] -0.028 | [4] 0.011 | [5] 0.221 | [6] 0.047 | [7] -0.004 | [8] 0.287 | [9] -0.378

GABARAPL1 isoform 2 (UniProt Q9H0R8)
UniProt Q9H0R8, sequence (Q9H0R8 whole entry, looked up): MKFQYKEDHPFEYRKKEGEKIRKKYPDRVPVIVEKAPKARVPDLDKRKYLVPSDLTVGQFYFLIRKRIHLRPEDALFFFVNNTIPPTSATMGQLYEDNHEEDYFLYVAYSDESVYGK
inactive: erlotinib 0.071 | [1] -0.012 | [2] -0.023 | [3] -0.029 | [4] 0.074 | [5] -0.033 | [6] -0.001 | [7] 0.02 | [8] -0.02 | [9] 0.016

GNAS (UniProt Q5JWF2)
inactive: erlotinib 0.001 | [1] 0.042 | [2] -0.032 | [3] 0.043 | [4] 0.026 | [5] 0.021 | [6] 0.02 | [7] 0.011 | [8] -0.011 | [9] 0.043

GLCCI1 (UniProt Q86VQ1)
UniProt Q86VQ1, sequence (Q86VQ1 whole entry, looked up): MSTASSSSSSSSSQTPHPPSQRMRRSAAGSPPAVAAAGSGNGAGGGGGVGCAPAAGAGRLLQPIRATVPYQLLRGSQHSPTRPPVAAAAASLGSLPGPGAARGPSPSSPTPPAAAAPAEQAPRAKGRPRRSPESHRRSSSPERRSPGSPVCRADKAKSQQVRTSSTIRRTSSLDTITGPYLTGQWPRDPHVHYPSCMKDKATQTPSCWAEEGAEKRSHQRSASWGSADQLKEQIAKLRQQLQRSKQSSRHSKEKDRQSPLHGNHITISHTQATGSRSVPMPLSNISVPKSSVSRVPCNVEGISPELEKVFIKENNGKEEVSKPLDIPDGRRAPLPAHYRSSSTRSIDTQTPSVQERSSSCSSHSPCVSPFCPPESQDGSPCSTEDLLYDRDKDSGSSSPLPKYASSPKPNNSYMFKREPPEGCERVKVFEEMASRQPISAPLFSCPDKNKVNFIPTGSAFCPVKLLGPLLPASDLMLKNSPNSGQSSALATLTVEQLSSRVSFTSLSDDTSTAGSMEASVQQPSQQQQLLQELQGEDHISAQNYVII
inactive: erlotinib 0.027 | [1] -0.101 | [2] -0.058 | [3] -0.006 | [4] 0.091 | [5] 0.023 | [6] -0.264 | [7] -0.017 | [8] -0.044 | [9] -0.024

GALNT11 (UniProt Q8NCW6)
inactive: erlotinib 0.088 | [1] -0.019 | [2] 0.033 | [3] -0.009 | [4] 0.122 | [5] 0.118 | [6] -0.034 | [7] 0.043 | [8] -0.025 | [9] 0.014

GLUD2 (UniProt P49448)
inactive: erlotinib 0.009 | [1] -0.028 | [2] 0.028 | [3] 0.036 | [4] 0.003 | [5] -0.011 | [6] 0.03 | [7] 0.027 | [8] -0.005 | [9] -0.009

GAPVD1 isoform 6 (UniProt Q14C86)
inactive: erlotinib 0.008 | [1] 0.133 | [2] -0.036 | [3] -0.043 | [4] 0.033 | [5] 0.007 | [6] 0.002 | [7] 0.037 | [8] -0.012 | [9] -0.041

GABPA (UniProt Q06546)
UniProt Q06546, sequence (Q06546 whole entry, looked up): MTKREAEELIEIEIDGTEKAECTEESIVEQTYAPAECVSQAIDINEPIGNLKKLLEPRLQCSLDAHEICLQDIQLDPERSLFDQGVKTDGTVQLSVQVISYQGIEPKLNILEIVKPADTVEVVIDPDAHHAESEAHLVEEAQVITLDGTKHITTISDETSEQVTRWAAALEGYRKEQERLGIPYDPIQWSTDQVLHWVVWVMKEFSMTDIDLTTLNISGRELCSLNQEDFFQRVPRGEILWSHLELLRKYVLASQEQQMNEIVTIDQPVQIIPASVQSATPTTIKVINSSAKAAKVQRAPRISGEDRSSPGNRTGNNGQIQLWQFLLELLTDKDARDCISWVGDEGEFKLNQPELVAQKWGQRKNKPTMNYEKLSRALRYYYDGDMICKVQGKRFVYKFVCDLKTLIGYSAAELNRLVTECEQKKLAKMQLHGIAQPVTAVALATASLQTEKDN
inactive: erlotinib 0.07 | [1] 0.121 | [2] 0.014 | [3] -0.042 | [4] 0.083 | [5] -0.055 | [6] 0.049 | [7] 0.025 | [8] -0.028 | [9] 0.011

GOLGB1 isoform 2 (UniProt Q14789)
inactive: erlotinib -0.152 | [1] -0.045 | [3] -0.055 | [4] 0.099 | [5] 0.071 | [6] -0.049 | [7] -0.059 | [8] -0.059 | [9] -0.08
active: [2] -0.312

HOOK3 (UniProt Q86VS8)
inactive: erlotinib 0.04 | [1] 0.039 | [2] 0.009 | [3] -0.008 | [4] 0.055 | [5] 0.032 | [6] -0.002 | [7] -0.036 | [8] -0.005 | [9] -0.024

GTF3C4 (UniProt Q9UKN8)
UniProt Q9UKN8, sequence (Q9UKN8 whole entry, looked up): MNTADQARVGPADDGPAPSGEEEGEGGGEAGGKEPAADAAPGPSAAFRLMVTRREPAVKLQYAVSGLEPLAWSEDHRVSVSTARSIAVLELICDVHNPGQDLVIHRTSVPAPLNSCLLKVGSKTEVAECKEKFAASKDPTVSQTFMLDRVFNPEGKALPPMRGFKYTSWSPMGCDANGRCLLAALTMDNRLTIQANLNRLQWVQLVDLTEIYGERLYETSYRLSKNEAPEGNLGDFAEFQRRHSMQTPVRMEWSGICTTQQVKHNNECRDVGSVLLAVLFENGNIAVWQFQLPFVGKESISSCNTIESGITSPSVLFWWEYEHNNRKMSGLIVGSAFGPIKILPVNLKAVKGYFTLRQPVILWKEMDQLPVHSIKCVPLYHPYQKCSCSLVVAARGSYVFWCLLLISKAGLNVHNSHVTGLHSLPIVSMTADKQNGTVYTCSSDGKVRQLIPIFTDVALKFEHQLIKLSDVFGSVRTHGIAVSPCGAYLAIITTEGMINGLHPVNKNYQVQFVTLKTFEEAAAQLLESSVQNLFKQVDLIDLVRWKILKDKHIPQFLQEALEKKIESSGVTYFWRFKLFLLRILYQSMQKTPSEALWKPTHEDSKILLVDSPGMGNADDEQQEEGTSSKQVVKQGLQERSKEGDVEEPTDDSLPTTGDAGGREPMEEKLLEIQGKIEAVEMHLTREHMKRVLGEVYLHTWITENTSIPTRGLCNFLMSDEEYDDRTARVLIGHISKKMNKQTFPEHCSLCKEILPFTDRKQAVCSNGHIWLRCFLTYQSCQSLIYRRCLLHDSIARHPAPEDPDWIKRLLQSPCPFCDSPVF
inactive: erlotinib -0.016 | [1] 0.065 | [2] 0.026 | [3] 0.003 | [4] 0.025 | [5] -0.005 | [6] 0.003 | [7] -0.022 | [8] -0.026 | [9] 0.027

GCLM (UniProt P48507)
inactive: erlotinib -0.054 | [1] 0.199 | [2] 0.014 | [3] -0.019 | [4] -0.078 | [5] 0.088 | [6] -0.006 | [7] 0.064 | [8] -0.008 | [9] -0.035

IFT74 (UniProt Q96LB3)
inactive: erlotinib 0.248 | [2] 0.125 | [3] -0.352 | [4] 0.087 | [5] -0.033 | [6] 0.211 | [7] -0.038 | [8] -0.076 | [9] 0.337
active: [1] -0.95

FKBP4 (UniProt Q02790)
inactive: erlotinib -0.04 | [1] 0.07 | [2] 0.055 | [3] -0.042 | [4] 0.017 | [5] 0.007 | [6] 0.036 | [7] 0.047 | [8] 0.016 | [9] -0.033

GNS (UniProt P15586)
inactive: erlotinib -0.033 | [1] -0.003 | [2] 0.005 | [3] 0.004 | [4] 0.028 | [5] 0.026 | [6] 0.03 | [7] -0.04 | [8] 0.023 | [9] 0.061

HBA1 (UniProt P69905)
inactive: erlotinib -0.058 | [1] 0.048 | [2] 0.215 | [3] 0.063 | [4] 0.104 | [5] 0.023 | [6] 0.123 | [7] -0.026 | [8] -0.105 | [9] 0.031

GMEB2 (UniProt Q9UKD1)
UniProt Q9UKD1, sequence (Q9UKD1 whole entry, looked up): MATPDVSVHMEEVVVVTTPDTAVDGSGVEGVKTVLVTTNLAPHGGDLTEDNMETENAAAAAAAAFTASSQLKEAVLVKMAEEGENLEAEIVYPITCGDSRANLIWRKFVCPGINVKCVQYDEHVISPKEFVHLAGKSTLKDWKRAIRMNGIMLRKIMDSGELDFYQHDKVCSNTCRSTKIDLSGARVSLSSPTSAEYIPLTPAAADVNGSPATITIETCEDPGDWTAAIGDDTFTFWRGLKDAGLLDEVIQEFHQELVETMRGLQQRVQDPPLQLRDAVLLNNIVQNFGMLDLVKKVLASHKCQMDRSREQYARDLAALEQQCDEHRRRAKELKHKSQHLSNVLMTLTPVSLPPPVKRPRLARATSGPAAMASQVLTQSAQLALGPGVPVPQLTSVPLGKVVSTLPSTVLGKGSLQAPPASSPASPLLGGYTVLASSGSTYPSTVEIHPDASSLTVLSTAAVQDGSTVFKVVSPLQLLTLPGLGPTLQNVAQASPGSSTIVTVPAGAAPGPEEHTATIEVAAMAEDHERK
inactive: erlotinib 0.003 | [1] 0.039 | [2] 0.168 | [3] 0.004 | [4] -0.009 | [5] 0.047 | [6] -0.022 | [7] -0.117 | [8] -0.105 | [9] 0.024

HAT1 (UniProt O14929)
UniProt O14929, sequence (O14929 whole entry, looked up): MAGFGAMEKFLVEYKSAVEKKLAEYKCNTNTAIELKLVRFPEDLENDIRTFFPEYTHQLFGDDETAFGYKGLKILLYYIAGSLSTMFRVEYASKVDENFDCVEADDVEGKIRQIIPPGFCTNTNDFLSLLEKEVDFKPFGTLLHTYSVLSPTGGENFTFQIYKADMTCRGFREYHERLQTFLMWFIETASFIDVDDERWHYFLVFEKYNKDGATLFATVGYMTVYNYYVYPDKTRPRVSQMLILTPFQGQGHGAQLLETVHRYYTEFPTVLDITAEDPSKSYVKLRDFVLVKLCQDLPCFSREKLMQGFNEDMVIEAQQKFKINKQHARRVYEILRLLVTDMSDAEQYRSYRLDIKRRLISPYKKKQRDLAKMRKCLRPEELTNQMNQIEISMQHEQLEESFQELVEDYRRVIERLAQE
inactive: erlotinib -0.048 | [1] 0.036 | [2] 0.044 | [3] 0.048 | [4] -0.075 | [5] -0.045 | [6] 0.03 | [7] 0.027 | [8] -0.055 | [9] 0.069

IFRD2 isoform 2 (UniProt Q12894)
inactive: erlotinib 0.204 | [1] -0.109 | [2] 0.003 | [3] 0.084 | [4] 0.048 | [5] 0.082 | [6] -0.051 | [7] 0.118 | [8] 0.302 | [9] 0.04

GBE1 (UniProt Q04446)
inactive: erlotinib 0.008 | [1] 0.135 | [2] 0.037 | [3] -0.057 | [4] 0.158 | [5] -0.019 | [6] -0.058 | [7] -0.03 | [8] -0.061 | [9] -0.108

HIST2H2BF isoform 2 (UniProt Q5QNW6)
inactive: erlotinib 0.013 | [1] -0.161 | [2] -0.433 | [3] 0.046 | [4] 0.048 | [5] 0.223 | [6] -0.057 | [7] -0.083 | [8] 0.191 | [9] -0.373

H3-3A (UniProt P84243)
inactive: erlotinib 0.085 | [3] -0.035 | [5] -0.1 | [8] 0.049 | [9] -0.218

GOLGA6B (UniProt A6NDN3)
inactive: erlotinib -0.069 | [2] -0.054 | [3] 0.116 | [5] 0.036

HNRNPUL1 (UniProt M0R247)
inactive: erlotinib -0.032 | [1] -0.317 | [3] -0.513 | [4] 0.545 | [7] -0.419 | [8] 0.471 | [9] 0.051

GBA2 (UniProt Q9HCG7)
inactive: erlotinib 0.063 | [1] 0.095 | [2] 0.04 | [3] 0.01 | [4] 0.033 | [5] -0.023 | [7] 0.028 | [8] 0.034 | [9] 0.104

IDH3A isoform 2 (UniProt P50213)
active: [1] -0.572
inactive: erlotinib 0.132 | [3] -0.084 | [4] 0.135 | [5] -0.017 | [7] 0.039 | [8] -0.052 | [9] 0.164

FUNDC1 (UniProt Q8IVP5)
active: [5] 0.597

GOLGA8R (UniProt I6L899)
UniProt I6L899, sequence (I6L899 whole entry, looked up): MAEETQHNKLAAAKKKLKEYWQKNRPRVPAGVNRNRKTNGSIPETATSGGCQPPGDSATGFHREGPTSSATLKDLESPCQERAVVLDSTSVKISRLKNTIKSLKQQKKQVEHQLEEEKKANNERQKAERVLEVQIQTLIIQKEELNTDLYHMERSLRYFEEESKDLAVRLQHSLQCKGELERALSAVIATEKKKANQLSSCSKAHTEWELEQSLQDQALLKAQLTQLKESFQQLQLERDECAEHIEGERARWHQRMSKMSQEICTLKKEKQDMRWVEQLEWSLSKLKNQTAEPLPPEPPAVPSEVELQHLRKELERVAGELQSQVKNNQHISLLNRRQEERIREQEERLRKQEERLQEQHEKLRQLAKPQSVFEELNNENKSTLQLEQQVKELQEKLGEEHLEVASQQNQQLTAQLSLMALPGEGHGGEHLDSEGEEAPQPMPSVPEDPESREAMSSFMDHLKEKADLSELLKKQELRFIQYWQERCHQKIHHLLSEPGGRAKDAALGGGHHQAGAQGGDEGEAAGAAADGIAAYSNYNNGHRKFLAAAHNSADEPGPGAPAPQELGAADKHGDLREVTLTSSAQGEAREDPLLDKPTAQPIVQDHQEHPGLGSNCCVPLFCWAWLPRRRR
inactive: erlotinib 0.377 | [1] -0.394 | [3] -0.019 | [4] 0.078 | [5] -0.008 | [6] 0.058 | [7] -0.049 | [8] -0.097 | [9] 0.302

GPNMB (UniProt Q14956)
inactive: erlotinib 0.286 | [2] -0.281 | [3] -0.046
